From PubChem BioAssay (NCI)
This is part of a sample that, as a whole, favours compounds with a hit. Of some 79,000 tested, about 15% had one in any assay. Values without a mark were called inactive. Active and inactive are the calls of the source. No stated cut-off is given here; in the data, active means growth inhibition above about 70%; inactive means the rest.

Experiments:
[1] = NCI Yeast Anticancer Drug Screen. Data for the rad52 strain (AID 147);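 further: 0% = growth of vehicle-treated control cultures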; conditions: S. cerevisiae rad52 mutant growth inhibition, active compounds read high
Outline: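 Here a repair-compromised yeast strain receives each compound; its growth is then quantified and normalised to vehicle-only controls.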

[2] = NCI Yeast Anticancer Drug Screen. Data for the wt1 strain (AID 149);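 further: 0% = growth of vehicle-treated wt1 cultures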; conditions: S. cerevisiae wt1 strain (SPY 50644) growth inhibition, active compounds read high
Outline: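 Compounds are added to wt1 yeast cultures. Growth is then measured. Inhibition is expressed relative to vehicle-treated controls.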

[3] = NCI Yeast Anticancer Drug Screen. Data for the rad50EPP+ strain (AID 151);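 further: 0% = growth of vehicle-treated control cultures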; conditions: S. cerevisiae rad50 mutant strain, active compounds read high
Outline: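 Read-out is yeast growth inhibition relative to vehicle; cells used were the rad50EPP+ strain.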

[4] = NCI Yeast Anticancer Drug Screen. Data for the mgt1 strain (AID 153); conditions: S. cerevisiae mgt1 mutant growth inhibition, active compounds read high
Outline: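 Measured: inhibition of mgt1 yeast growth by compound, normalized to vehicle-treated cultures.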

[5] = NCI Yeast Anticancer Drug Screen. Data for the rad50 strain (AID 155);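 further: 0% = growth of vehicle-only cultures of the same strain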; conditions: S. cerevisiae rad50 strain growth inhibition, active compounds read high
Outline: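 Inhibition values express reduced yeast growth in compound-treated cultures relative to vehicle-treated controls.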

[6] = NCI Yeast Anticancer Drug Screen. Data for the mec2-1 strain (AID 157); conditions: S. cerevisiae mec2-1 strain, active compounds read high
Outline: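 Using mec2-1 yeast: add compound, measure growth, express inhibition versus vehicle-treated cultures.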

[7] = NCI Yeast Anticancer Drug Screen. Data for the rad14 strain (AID 159);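 further: 0% = growth of vehicle-treated control cultures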; conditions: S. cerevisiae rad14 strain growth inhibition, active compounds read high
Outline: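 A mutant yeast strain defective in DNA damage repair is treated with compound; inhibition of its growth is scored against untreated, vehicle-exposed cultures.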

[8] = NCI Yeast Anticancer Drug Screen. Data for the sgs1 mgt1 strain (AID 161);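 further: 0% = growth of cultures given vehicle only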; conditions: S. cerevisiae sgs1 mgt1 strain, active compounds read high
Outline: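 This yeast growth screen uses a strain with defined DNA-repair lesions; compound-treated growth is compared with vehicle-treated growth.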

[9] = NCI Yeast Anticancer Drug Screen. Data for the CLN2oe strain (AID 163);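 further: 0% = growth of vehicle-only control cultures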; conditions: S. cerevisiae CLN2oe strain, active compounds read high
Outline: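 Whole-cell yeast growth assay. A strain engineered for altered cell-cycle control received compound, and inhibition relative to vehicle-treated cultures was recorded.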

[10] = NCI Yeast Anticancer Drug Screen. Data for the cln2 rad14 strain (AID 165);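 further: 0% = growth equal to vehicle treated cultures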; conditions: S. cerevisiae cln2 rad14 strain, active compounds read high
Outline: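 Yeast strain cln2 rad14, bearing defects in cell cycle control and DNA repair, serves as the test system; values reflect growth inhibition compared with vehicle.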

[11] = NCI Yeast Anticancer Drug Screen. Data for the bub3 strain (AID 167); conditions: S. cerevisiae bub3 mutant strain, active compounds read high
Outline: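 Steps: expose the mutant yeast strain to compound; grow alongside vehicle-treated cultures; measure growth; express inhibition against the vehicle cultures.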

[12] = NCI Yeast Anticancer Drug Screen. Data for the mlh1 strain (AID 171);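 further: 0% = growth of vehicle-treated control cultures of the same strain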; conditions: S. cerevisiae mlh1 strain growth inhibition, active compounds read high
Outline: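 A yeast strain with a defined genetic lesion serves as the test organism. Cultures receive compound or vehicle, and growth is measured.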

[13] = NCI Yeast Anticancer Drug Screen. Data for the sgs1 strain (AID 173);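 further: 0% = growth of vehicle-only control cultures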; conditions: S. cerevisiae sgs1 mutant, active compounds read high
Outline: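 A genetically defined yeast mutant is incubated with the test compound, and its growth is compared to that of the same strain given vehicle.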

[14] = NCI Yeast Anticancer Drug Screen. Data for the mlh1 rad18 strain (AID 175); conditions: S. cerevisiae mlh1 rad18 strain growth inhibition, active compounds read high
Outline: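 Steps: expose repair-defective yeast to compound; measure growth; express inhibition against vehicle-treated controls.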

[15] = NCI Yeast Anticancer Drug Screen. Data for the rad18 strain (AID 177); conditions: S. cerevisiae rad18 mutant growth inhibition, active compounds read high
Outline: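 Measured value is growth inhibition of a yeast strain bearing a DNA repair alteration, referenced to vehicle-treated cells.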

[16] = NCI Yeast Anticancer Drug Screen. Data for the wt2 strain (AID 169);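 further: 0% = growth of vehicle-treated yeast cultures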; conditions: S. cerevisiae wt2 strain growth inhibition, active compounds read high
Outline: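 Treated yeast vs. vehicle-treated yeast: growth inhibition determined.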

[17] = at 5.0 µM (retest, dose inferred, filed as 0.5)
[18] = at 50.0 µM (retest, dose inferred, filed as 5.0)

For `COC1C(O)C(C)OC(OC2C(Oc3cccc4c(O)c5c(=O)oc6ccc(C)c7c(=O)oc(c34)c5c67)OC(C)C(O)C2O)C1O` (stereo not drawn), the growth inhibition ([1]; at 1.2 µM) was 41%, the growth inhibition ([1]; at 3.7 µM) was 67% and the growth inhibition ([1]; at 11.0 µM) was 85% (active). The growth inhibition ([1]; at 33.0 µM) was 87% (active), the growth inhibition ([1]; at 100.0 µM) was 89% (active) and the growth inhibition ([2]; at 1.2 µM) was 6%. The growth inhibition ([2]; at 3.7 µM) was 2%, the growth inhibition ([2]; at 11.0 µM) was 8% and the growth inhibition ([2]; at 33.0 µM) was 17%. For the same compound, the growth inhibition ([2]; at 100.0 µM) was 12%, the growth inhibition ([3]; at 1.2 µM) was 7% and the growth inhibition ([3]; at 3.7 µM) was 22%. For the same compound, the growth inhibition ([3]; at 11.0 µM) was 31%, the growth inhibition ([3]; at 33.0 µM) was 39% and the growth inhibition ([3]; at 100.0 µM) was 35%. For the same compound, the growth inhibition ([4]; at 1.2 µM) was -4%, the growth inhibition ([4]; at 3.7 µM) was 7% and the growth inhibition ([4]; at 11.0 µM) was -4%. The growth inhibition ([4]; at 33.0 µM) was 25%, the growth inhibition ([4]; at 100.0 µM) was 18% and the growth inhibition ([5]; at 1.2 µM) was 57%. The growth inhibition ([5]; at 3.7 µM) was 78% (active), the growth inhibition [5, 17] was 29% and the growth inhibition ([5]; at 11.0 µM) was 83% (active). For the same compound, the growth inhibition ([5]; at 33.0 µM) was 84% (active), the growth inhibition [5, 18] was 68% and the growth inhibition ([5]; at 50.0 µM) was 88% (active). The growth inhibition ([5]; at 100.0 µM) was 84% (active), the growth inhibition ([6]; at 1.2 µM) was 1% and the growth inhibition ([6]; at 3.7 µM) was 4%. The growth inhibition [6, 17] was 25%, the growth inhibition ([6]; at 11.0 µM) was 9% and the growth inhibition ([6]; at 33.0 µM) was 18%. The growth inhibition [6, 18] was 15%, the growth inhibition ([6]; at 50.0 µM) was 33.8% and the growth inhibition ([6]; at 100.0 µM) was 34%. For the same compound, the growth inhibition ([7]; at 1.2 µM) was 5%, the growth inhibition ([7]; at 3.7 µM) was 9% and the growth inhibition ([7]; at 11.0 µM) was 20%. It also gave a growth inhibition ([7]; at 33.0 µM) of 30%, a growth inhibition ([7]; at 100.0 µM) of 32% and a growth inhibition [8, 17] of 28%. For the same compound, the growth inhibition [8, 18] was -2%, the growth inhibition ([8]; at 50.0 µM) was 3.65% and the growth inhibition ([9]; at 1.2 µM) was 1%. It also gave a growth inhibition ([9]; at 3.7 µM) of 1%, a growth inhibition ([9]; at 11.0 µM) of 9% and a growth inhibition ([9]; at 33.0 µM) of 2%. The growth inhibition ([9]; at 100.0 µM) was 17%, the growth inhibition [10, 17] was 19% and the growth inhibition [10, 18] was 5%. The growth inhibition ([10]; at 50.0 µM) was -3.1%, the growth inhibition ([11]; at 1.2 µM) was -5% and the growth inhibition ([11]; at 3.7 µM) was -3%. It also gave a growth inhibition [11, 17] of 23%, a growth inhibition ([11]; at 11.0 µM) of -1% and a growth inhibition ([11]; at 33.0 µM) of -2%. For the same compound, the growth inhibition [11, 18] was -5%, the growth inhibition ([11]; at 50.0 µM) was 57.7% and the growth inhibition ([11]; at 100.0 µM) was 14%. The growth inhibition ([12]; at 1.2 µM) was 0%, the growth inhibition ([12]; at 3.7 µM) was 6% and the growth inhibition ([12]; at 11.0 µM) was 9%. For the same compound, the growth inhibition ([12]; at 33.0 µM) was 17%, the growth inhibition ([12]; at 100.0 µM) was 30% and the growth inhibition ([13]; at 1.2 µM) was 1%. For the same compound, the growth inhibition ([13]; at 3.7 µM) was 4%, the growth inhibition ([13]; at 11.0 µM) was 15% and the growth inhibition ([13]; at 33.0 µM) was 20%. The growth inhibition ([13]; at 100.0 µM) was 22%, the growth inhibition [14, 17] was -2% and the growth inhibition [14, 18] was -4%. For the same compound, the growth inhibition ([14]; at 50.0 µM) was 46.2%, the growth inhibition ([15]; at 1.2 µM) was 6% and the growth inhibition ([15]; at 3.7 µM) was 3%. The growth inhibition ([15]; at 11.0 µM) was 17%, the growth inhibition ([15]; at 33.0 µM) was 21% and the growth inhibition ([15]; at 100.0 µM) was 16%.
`C[C@]12CCc3nonc3C1CC[C@@H]1C2CC[C@]2(C)C(=O)CCC12` (stereo partly drawn) showed a growth inhibition ([1]; at 1.2 µM) of 4%, a growth inhibition ([1]; at 3.7 µM) of 5% and a growth inhibition ([1]; at 11.0 µM) of 22%. It also gave a growth inhibition ([1]; at 33.0 µM) of 36%, a growth inhibition ([1]; at 100.0 µM) of 66% and a growth inhibition ([2]; at 1.2 µM) of 0%. The growth inhibition ([2]; at 3.7 µM) was -2%, the growth inhibition ([2]; at 11.0 µM) was -4% and the growth inhibition ([2]; at 33.0 µM) was 6%. It also gave a growth inhibition ([2]; at 100.0 µM) of 21%, a growth inhibition ([3]; at 1.2 µM) of 0% and a growth inhibition ([3]; at 3.7 µM) of 1%. The growth inhibition ([3]; at 11.0 µM) was 5%, the growth inhibition ([3]; at 33.0 µM) was 12% and the growth inhibition ([3]; at 100.0 µM) was 13%. For the same compound, the growth inhibition ([4]; at 1.2 µM) was 8%, the growth inhibition ([4]; at 3.7 µM) was 6% and the growth inhibition ([4]; at 11.0 µM) was 19%. The growth inhibition ([4]; at 33.0 µM) was 42%, the growth inhibition ([4]; at 100.0 µM) was 59% and the growth inhibition ([5]; at 1.2 µM) was 11%. For the same compound, the growth inhibition ([5]; at 3.7 µM) was 7%, the growth inhibition [5, 17] was 51% and the growth inhibition ([5]; at 11.0 µM) was 28%. The growth inhibition ([5]; at 33.0 µM) was 62%, the growth inhibition [5, 18] was 68% and the growth inhibition ([5]; at 50.0 µM) was 68%. For the same compound, the growth inhibition ([5]; at 100.0 µM) was 76% (active), the growth inhibition ([7]; at 1.2 µM) was 27% and the growth inhibition ([7]; at 3.7 µM) was 38%. It also gave a growth inhibition ([7]; at 11.0 µM) of 38%, a growth inhibition ([7]; at 33.0 µM) of 46% and a growth inhibition ([7]; at 100.0 µM) of 60%. The growth inhibition [8, 17] was 46%, the growth inhibition [8, 18] was 73% (active) and the growth inhibition ([8]; at 50.0 µM) was 81.5% (active). It also gave a growth inhibition ([9]; at 1.2 µM) of 17%, a growth inhibition ([9]; at 3.7 µM) of 25% and a growth inhibition ([9]; at 11.0 µM) of 28%. For the same compound, the growth inhibition ([9]; at 33.0 µM) was 41%, the growth inhibition ([9]; at 100.0 µM) was 51% and the growth inhibition [10, 17] was 54%. For the same compound, the growth inhibition [10, 18] was 57%, the growth inhibition ([10]; at 50.0 µM) was 44.1% and the growth inhibition ([11]; at 1.2 µM) was 1%. It also gave a growth inhibition ([11]; at 3.7 µM) of 6%, a growth inhibition [11, 17] of 14% and a growth inhibition ([11]; at 11.0 µM) of 19%. For the same compound, the growth inhibition ([11]; at 33.0 µM) was 24%, the growth inhibition [11, 18] was 76% (active) and the growth inhibition ([11]; at 50.0 µM) was 35.8%. For the same compound, the growth inhibition ([11]; at 100.0 µM) was 49%, the growth inhibition ([16]; at 1.2 µM) was 5% and the growth inhibition ([16]; at 3.7 µM) was 6%. The growth inhibition ([16]; at 11.0 µM) was 1%, the growth inhibition ([16]; at 33.0 µM) was 14% and the growth inhibition ([16]; at 100.0 µM) was 39%. For the same compound, the growth inhibition ([12]; at 1.2 µM) was -4%, the growth inhibition ([12]; at 3.7 µM) was -3% and the growth inhibition ([12]; at 11.0 µM) was -1%. It also gave a growth inhibition ([12]; at 33.0 µM) of 19%, a growth inhibition ([12]; at 100.0 µM) of 50% and a growth inhibition [14, 17] of 46%. For the same compound, the growth inhibition [14, 18] was 68%, the growth inhibition ([14]; at 50.0 µM) was 56.9% and the growth inhibition ([15]; at 1.2 µM) was 14%. The growth inhibition ([15]; at 3.7 µM) was 12%, the growth inhibition ([15]; at 11.0 µM) was 19% and the growth inhibition ([15]; at 33.0 µM) was 28%. The growth inhibition ([15]; at 100.0 µM) was 62%.
